Assay results taken from article PMC7862700, “An all-to-all approach to the identification of sequence-specific readers for epigenetic DNA modifications on cytosine”.

How the values were obtained:
Assay in all cases: DAPPL (digital affinity profiling via proximity ligation, sequencing); 10 mM Tris-HCl pH 7.5, 50 mM NaCl, 1 mM DTT, 4% glycerol, room temperature, 30 min; GST-TFs on glutathione beads, 16-mer random dsDNA library, 0.1% formaldehyde crosslink after washing; high values mean tight binding
Settings in all cases: protein: recombinant; tags: N-terminal GST; dsDNA, one strand shown
FLI1 = target: T1, FLI1 (Homo sapiens, UniProt Q01543 1-452)
T1 sequence: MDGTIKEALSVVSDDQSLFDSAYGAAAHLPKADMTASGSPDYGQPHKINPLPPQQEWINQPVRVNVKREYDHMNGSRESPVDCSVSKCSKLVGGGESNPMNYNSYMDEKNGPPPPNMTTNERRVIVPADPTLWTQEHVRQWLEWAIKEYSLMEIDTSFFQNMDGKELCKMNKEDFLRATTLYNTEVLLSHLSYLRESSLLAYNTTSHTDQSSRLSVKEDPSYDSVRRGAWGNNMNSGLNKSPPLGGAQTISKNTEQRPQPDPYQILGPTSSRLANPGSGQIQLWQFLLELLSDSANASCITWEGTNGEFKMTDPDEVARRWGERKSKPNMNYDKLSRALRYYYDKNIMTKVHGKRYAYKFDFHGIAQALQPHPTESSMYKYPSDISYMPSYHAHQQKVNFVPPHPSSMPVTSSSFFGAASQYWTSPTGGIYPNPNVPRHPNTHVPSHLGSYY
Outline: (§1)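 Binding signal is given per hexamer as its read frequency for a factor divided by its frequency in the tag-only sample. GST-fused human transcription factors were expressed in yeast, captured on glutathione beads, barcoded with DNA and pooled with that sample, then incubated with 200 nmole of a 16-mer random double-stranded DNA library in Tris/NaCl/DTT/glycerol buffer for 30 min at room temperature. The pools were then washed, crosslinked, proximity-ligated, amplified by PCR and sequenced on an Illumina NextSeq500.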

ELK1 = target: T2, ELK1 (Homo sapiens, UniProt P19419 1-428)
T2 sequence: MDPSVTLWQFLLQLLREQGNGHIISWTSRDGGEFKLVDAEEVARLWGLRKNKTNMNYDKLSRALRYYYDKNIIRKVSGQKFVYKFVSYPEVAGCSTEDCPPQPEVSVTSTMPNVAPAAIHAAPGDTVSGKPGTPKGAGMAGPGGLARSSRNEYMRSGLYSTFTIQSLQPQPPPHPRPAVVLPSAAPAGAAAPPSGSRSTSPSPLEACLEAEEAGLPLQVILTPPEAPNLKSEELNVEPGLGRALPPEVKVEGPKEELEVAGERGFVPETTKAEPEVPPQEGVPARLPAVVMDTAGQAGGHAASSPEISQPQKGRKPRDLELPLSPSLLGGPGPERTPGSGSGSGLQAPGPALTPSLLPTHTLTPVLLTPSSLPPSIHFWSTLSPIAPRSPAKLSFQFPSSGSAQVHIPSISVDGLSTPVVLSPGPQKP
Outline: as §1

GABPA = target: T3, GABPA (Homo sapiens, UniProt Q06546 1-454)
T3 sequence: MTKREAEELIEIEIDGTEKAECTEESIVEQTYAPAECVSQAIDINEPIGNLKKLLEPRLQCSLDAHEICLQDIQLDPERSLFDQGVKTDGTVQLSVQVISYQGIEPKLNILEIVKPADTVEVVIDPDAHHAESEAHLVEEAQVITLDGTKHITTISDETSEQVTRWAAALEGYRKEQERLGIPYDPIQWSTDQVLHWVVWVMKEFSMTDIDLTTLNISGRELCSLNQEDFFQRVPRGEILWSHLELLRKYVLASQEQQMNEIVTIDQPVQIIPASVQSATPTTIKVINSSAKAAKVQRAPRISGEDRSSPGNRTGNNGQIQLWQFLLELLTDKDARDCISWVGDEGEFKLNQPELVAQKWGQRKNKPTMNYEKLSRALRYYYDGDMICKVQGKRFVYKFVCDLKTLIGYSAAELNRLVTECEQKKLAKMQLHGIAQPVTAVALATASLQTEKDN
Outline: as §1

ERG = target: T4, ERG (Homo sapiens, UniProt P11308 1-479)
T4 sequence: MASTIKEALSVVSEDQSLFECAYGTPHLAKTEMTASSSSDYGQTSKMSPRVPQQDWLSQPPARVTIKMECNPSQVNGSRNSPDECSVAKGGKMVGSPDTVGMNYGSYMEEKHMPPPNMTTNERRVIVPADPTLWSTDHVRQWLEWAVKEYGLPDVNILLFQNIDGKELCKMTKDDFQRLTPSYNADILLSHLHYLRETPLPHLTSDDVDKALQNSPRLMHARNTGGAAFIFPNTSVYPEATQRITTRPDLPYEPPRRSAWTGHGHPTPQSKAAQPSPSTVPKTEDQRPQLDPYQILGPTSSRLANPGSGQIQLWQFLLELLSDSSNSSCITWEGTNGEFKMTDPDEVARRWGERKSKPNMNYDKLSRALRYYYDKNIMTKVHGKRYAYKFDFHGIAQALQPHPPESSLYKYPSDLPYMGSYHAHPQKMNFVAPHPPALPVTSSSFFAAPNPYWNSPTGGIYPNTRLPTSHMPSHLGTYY
Outline: as §1

ELF1 = ELF1 (Homo sapiens, UniProt P32519 1-619)
Sequence of ELF1 (P32519 whole entry): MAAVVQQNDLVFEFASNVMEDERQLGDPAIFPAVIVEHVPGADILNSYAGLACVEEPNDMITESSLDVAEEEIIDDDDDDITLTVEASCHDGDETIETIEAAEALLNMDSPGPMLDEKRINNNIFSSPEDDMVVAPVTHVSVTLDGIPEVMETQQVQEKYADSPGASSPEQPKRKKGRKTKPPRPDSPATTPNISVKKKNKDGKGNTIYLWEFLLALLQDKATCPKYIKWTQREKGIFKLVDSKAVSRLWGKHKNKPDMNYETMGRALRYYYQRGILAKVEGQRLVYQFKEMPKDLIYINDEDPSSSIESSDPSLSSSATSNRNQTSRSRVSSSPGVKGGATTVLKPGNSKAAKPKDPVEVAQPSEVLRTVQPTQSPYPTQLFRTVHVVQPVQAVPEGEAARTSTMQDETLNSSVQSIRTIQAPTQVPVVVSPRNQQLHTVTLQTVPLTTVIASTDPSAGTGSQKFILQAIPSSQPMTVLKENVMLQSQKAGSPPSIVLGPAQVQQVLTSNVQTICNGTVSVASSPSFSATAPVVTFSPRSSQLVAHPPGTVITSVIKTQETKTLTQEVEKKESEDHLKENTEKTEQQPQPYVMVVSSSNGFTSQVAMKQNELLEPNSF
Outline: as §1

EHF = target: T5, EHF (Homo sapiens, UniProt Q9NZC4 1-300)
T5 sequence: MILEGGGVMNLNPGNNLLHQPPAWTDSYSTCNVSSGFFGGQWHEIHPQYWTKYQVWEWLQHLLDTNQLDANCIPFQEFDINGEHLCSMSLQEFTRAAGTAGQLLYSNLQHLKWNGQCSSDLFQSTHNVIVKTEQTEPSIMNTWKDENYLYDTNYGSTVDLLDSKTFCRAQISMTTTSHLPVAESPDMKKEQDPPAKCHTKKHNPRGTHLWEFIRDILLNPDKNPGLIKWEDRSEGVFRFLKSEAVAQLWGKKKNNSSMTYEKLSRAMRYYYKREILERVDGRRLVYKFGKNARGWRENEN
Outline: as §1

SPI1 = SPI1 (Homo sapiens, UniProt P17947 1-270)
Outline: as §1

SPIB = SPIB (Homo sapiens, UniProt Q01892 1-262)
Sequence of SPIB (Q01892 whole entry): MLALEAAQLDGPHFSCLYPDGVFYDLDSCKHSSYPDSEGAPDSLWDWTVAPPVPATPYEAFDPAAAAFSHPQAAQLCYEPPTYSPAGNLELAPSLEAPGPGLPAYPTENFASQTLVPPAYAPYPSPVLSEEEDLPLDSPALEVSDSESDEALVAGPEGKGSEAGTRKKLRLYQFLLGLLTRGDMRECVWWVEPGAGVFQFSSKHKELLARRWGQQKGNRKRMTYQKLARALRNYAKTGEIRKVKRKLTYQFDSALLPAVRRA
Outline: as §1

ELK3 = target: T6, ELK3 (Homo sapiens, UniProt P41970 1-407)
T6 sequence: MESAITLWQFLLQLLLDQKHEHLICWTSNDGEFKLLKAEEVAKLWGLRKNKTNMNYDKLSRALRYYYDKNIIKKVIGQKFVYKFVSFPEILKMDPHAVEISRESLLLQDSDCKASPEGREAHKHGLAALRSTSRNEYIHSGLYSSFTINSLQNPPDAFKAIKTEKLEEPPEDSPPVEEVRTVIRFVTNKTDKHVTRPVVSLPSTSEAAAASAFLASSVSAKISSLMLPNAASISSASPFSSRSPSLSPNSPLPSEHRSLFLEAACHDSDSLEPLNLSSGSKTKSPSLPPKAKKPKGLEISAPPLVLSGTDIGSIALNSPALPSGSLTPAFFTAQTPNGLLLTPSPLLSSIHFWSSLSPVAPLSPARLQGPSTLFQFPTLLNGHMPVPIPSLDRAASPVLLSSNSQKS
Outline: as §1

Sequence: GGCCTC
- binding signal (FLI1): 1.25 fold enrichment (6-mer frequency, TF over GST control)
- binding signal (ELK1): 1.2 fold enrichment (6-mer frequency, TF over GST control)
- binding signal (GABPA): 1.26 fold enrichment (6-mer frequency, TF over GST control)
- binding signal (ERG): 1.19 fold enrichment (6-mer frequency, TF over GST control)
- binding signal (ELF1): 1.17 fold enrichment (6-mer frequency, TF over GST control)
- binding signal (EHF): 1.21 fold enrichment (6-mer frequency, TF over GST control)
- binding signal (SPI1): 1.11 fold enrichment (6-mer frequency, TF over GST control)
- binding signal (SPIB): 1.18 fold enrichment (6-mer frequency, TF over GST control)
- binding signal (ELK3): 1.1 fold enrichment (6-mer frequency, TF over GST control)

Sequence: CCGGTA
- binding signal (FLI1): 1.48 fold enrichment (6-mer frequency, TF over GST control)
- binding signal (ELK1): 1.51 fold enrichment (6-mer frequency, TF over GST control)
- binding signal (GABPA): 1.46 fold enrichment (6-mer frequency, TF over GST control)
- binding signal (ERG): 1.7 fold enrichment (6-mer frequency, TF over GST control)
- binding signal (ELF1): 1.5 fold enrichment (6-mer frequency, TF over GST control)
- binding signal (EHF): 1.62 fold enrichment (6-mer frequency, TF over GST control)
- binding signal (SPI1): 1.45 fold enrichment (6-mer frequency, TF over GST control)
- binding signal (SPIB): 1.59 fold enrichment (6-mer frequency, TF over GST control)
- binding signal (ELK3): 1.41 fold enrichment (6-mer frequency, TF over GST control)

Sequence: TCTACA
- binding signal (FLI1): 1.12 fold enrichment (6-mer frequency, TF over GST control)
- binding signal (ELK1): 1.17 fold enrichment (6-mer frequency, TF over GST control)
- binding signal (GABPA): 1.19 fold enrichment (6-mer frequency, TF over GST control)
- binding signal (ERG): 1.23 fold enrichment (6-mer frequency, TF over GST control)
- binding signal (ELF1): 1.28 fold enrichment (6-mer frequency, TF over GST control)
- binding signal (EHF): 1.25 fold enrichment (6-mer frequency, TF over GST control)
- binding signal (SPI1): 1.14 fold enrichment (6-mer frequency, TF over GST control)
- binding signal (SPIB): 1.18 fold enrichment (6-mer frequency, TF over GST control)
- binding signal (ELK3): 1.23 fold enrichment (6-mer frequency, TF over GST control)

Sequence: CTAAAC
- binding signal (FLI1): 1.24 fold enrichment (6-mer frequency, TF over GST control)
- binding signal (ELK1): 1.18 fold enrichment (6-mer frequency, TF over GST control)
- binding signal (GABPA): 1.23 fold enrichment (6-mer frequency, TF over GST control)
- binding signal (ERG): 1.23 fold enrichment (6-mer frequency, TF over GST control)
- binding signal (ELF1): 1.24 fold enrichment (6-mer frequency, TF over GST control)
- binding signal (EHF): 1.18 fold enrichment (6-mer frequency, TF over GST control)
- binding signal (SPI1): 1.17 fold enrichment (6-mer frequency, TF over GST control)
- binding signal (SPIB): 1.19 fold enrichment (6-mer frequency, TF over GST control)
- binding signal (ELK3): 1.2 fold enrichment (6-mer frequency, TF over GST control)

Sequence: CACACA
- binding signal (FLI1): 1.17 fold enrichment (6-mer frequency, TF over GST control)
- binding signal (ELK1): 1.08 fold enrichment (6-mer frequency, TF over GST control)
- binding signal (GABPA): 1.14 fold enrichment (6-mer frequency, TF over GST control)
- binding signal (ERG): 1.15 fold enrichment (6-mer frequency, TF over GST control)
- binding signal (ELF1): 1.16 fold enrichment (6-mer frequency, TF over GST control)
- binding signal (EHF): 1.19 fold enrichment (6-mer frequency, TF over GST control)
- binding signal (SPI1): 1.07 fold enrichment (6-mer frequency, TF over GST control)
- binding signal (SPIB): 1.17 fold enrichment (6-mer frequency, TF over GST control)
- binding signal (ELK3): 1.2 fold enrichment (6-mer frequency, TF over GST control)

Sequence: TGCGCG
- binding signal (FLI1): 1.02 fold enrichment (6-mer frequency, TF over GST control)
- binding signal (ELK1): 1.05 fold enrichment (6-mer frequency, TF over GST control)
- binding signal (GABPA): 1.02 fold enrichment (6-mer frequency, TF over GST control)
- binding signal (ERG): 1.04 fold enrichment (6-mer frequency, TF over GST control)
- binding signal (ELF1): 1.02 fold enrichment (6-mer frequency, TF over GST control)
- binding signal (EHF): 1.16 fold enrichment (6-mer frequency, TF over GST control)
- binding signal (SPI1): 1.16 fold enrichment (6-mer frequency, TF over GST control)
- binding signal (SPIB): 1.06 fold enrichment (6-mer frequency, TF over GST control)
- binding signal (ELK3): 1.11 fold enrichment (6-mer frequency, TF over GST control)

Sequence: TAGCAA
- binding signal (FLI1): 1.15 fold enrichment (6-mer frequency, TF over GST control)
- binding signal (ELK1): 1.21 fold enrichment (6-mer frequency, TF over GST control)
- binding signal (GABPA): 1.21 fold enrichment (6-mer frequency, TF over GST control)
- binding signal (ERG): 1.17 fold enrichment (6-mer frequency, TF over GST control)
- binding signal (ELF1): 1.23 fold enrichment (6-mer frequency, TF over GST control)
- binding signal (EHF): 1.23 fold enrichment (6-mer frequency, TF over GST control)
- binding signal (SPI1): 1.21 fold enrichment (6-mer frequency, TF over GST control)
- binding signal (SPIB): 1.34 fold enrichment (6-mer frequency, TF over GST control)
- binding signal (ELK3): 1.24 fold enrichment (6-mer frequency, TF over GST control)

Sequence: AACTTC
- binding signal (FLI1): 2.4 fold enrichment (6-mer frequency, TF over GST control)
- binding signal (ELK1): 2.53 fold enrichment (6-mer frequency, TF over GST control)
- binding signal (GABPA): 2.41 fold enrichment (6-mer frequency, TF over GST control)
- binding signal (ERG): 2.73 fold enrichment (6-mer frequency, TF over GST control)
- binding signal (ELF1): 2.47 fold enrichment (6-mer frequency, TF over GST control)
- binding signal (EHF): 2.5 fold enrichment (6-mer frequency, TF over GST control)
- binding signal (SPI1): 3.04 fold enrichment (6-mer frequency, TF over GST control)
- binding signal (SPIB): 2.77 fold enrichment (6-mer frequency, TF over GST control)
- binding signal (ELK3): 2.72 fold enrichment (6-mer frequency, TF over GST control)
